Mac1 fbg enh = enhancers of CD11b/CD18 adhesion to fibrinogen, primary screen, K562 cells, luminescence; ATPlite luminescence; activation, % at 10 µM; hit rate 0.07% among 93,000; AID 1499, 2009;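 active = 10 µM primary screen giving 50% or more activity, confirmed by 40% or more on retest at that dose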
CYP2C19 act = human CYP2C19 activators, primary screen, biochemical, luminescence; activation factor at 5 µM; recombinant CYP2C19, luciferin-H EGE luminescence; hits give high values; 0 = fully inhibited enzyme, 1 = untreated enzyme; AID 1025, 2008; 96,000 tested, under 10 active; Cytochrome P450 2C19 (Homo sapiens), P33261;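 active = activation factor of at least 2 at 5 µM in the primary screen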;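 also: 0 = wells with 2.5 mM tranylcypromine and 1 = vehicle-only wells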
Target sequence (P33261 whole entry, looked up): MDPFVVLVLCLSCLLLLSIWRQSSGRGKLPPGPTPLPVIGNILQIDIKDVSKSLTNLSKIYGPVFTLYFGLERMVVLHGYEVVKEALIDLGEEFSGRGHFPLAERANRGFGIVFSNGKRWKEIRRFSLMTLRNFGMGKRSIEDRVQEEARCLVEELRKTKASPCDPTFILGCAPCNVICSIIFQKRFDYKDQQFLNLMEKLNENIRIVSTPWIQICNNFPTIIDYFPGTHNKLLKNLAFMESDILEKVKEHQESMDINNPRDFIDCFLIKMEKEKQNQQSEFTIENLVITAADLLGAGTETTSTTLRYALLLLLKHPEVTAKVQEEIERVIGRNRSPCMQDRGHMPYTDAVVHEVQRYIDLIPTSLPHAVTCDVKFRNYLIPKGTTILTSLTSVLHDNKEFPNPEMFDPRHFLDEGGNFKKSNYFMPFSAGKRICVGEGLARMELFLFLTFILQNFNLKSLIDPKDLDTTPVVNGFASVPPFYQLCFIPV
CYP2C9 activ = human CYP2C9 activators, primary screen, biochemical, luminescence; activation factor at 5 µM; recombinant CYP2C9, luciferin-H conversion; hits give high values; factor 1 = untreated enzyme, 0 = blocked; Cytochrome P450 2C9 (Homo sapiens), P11712; hit rate 1.4% among 96,000;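 active = activation factor of 2 or more for CYP2C9 at a 5 µM dose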;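 also: 0 = sulfaphenazole-blocked wells and 1 = vehicle-only wells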
CYP2C9 inh = blockers of cytochrome P450 2C9 activity – biochemical, luminescence, ADME assay, primary screen; inhibition, % at 5 µM; P11712; CYP2C9 Supersomes, luciferin-H conversion; AID 777, 2007; hit rate 20% among 96,000;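 active = blocking of liver enzyme CYP2C9 beyond about 50% at 5 µM, limit read from the data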
CD11b adhes inh = inhibitors of CD11b/CD18 adhesion to fibrinogen, primary screen, K562 cells, luminescence. hit rate 0.54% among 93,000. inhibition, % at 10 µM. AID 1497, 2009. ATPlite luminescence; Mn2+ added to activate the integrin. Integrin beta-2 (Homo sapiens) + Integrin alpha-M (Homo sapiens), P05107+P11215;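 active = primary inhibition of 50% or more at 10 µM, then 40% or more on retest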
CYP2C19 inh = blockers of cytochrome P450 2C19 activity – biochemical, luminescence, ADME assay, primary screen. CYP2C19 Supersomes, luciferin-H EGE luminescence, 30 min. AID 778, 2007. inhibition, % at 5 µM. hit rate 21% among 96,000. P33261;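 active = CYP2C19 inhibition above a set limit at 5 µM in the primary screen, cut at about 50% in these data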;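 also: plate controls were negative control wells for no effect and 2.5 mM tranylcypromine positive control for full effect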
* hit, by the source's call; nt = no result given. Rows were chosen to be rich in hits. Some 28% of all compounds tested hit in one or more screens of this group.

SMILES	Mac1 fbg enh	CYP2C19 act	CYP2C9 activ	CYP2C9 inh	CD11b adhes inh	CYP2C19 inh
COc1ccc(-c2ccc(-c3nnc(-c4ccncc4)o3)cc2)cc1	7.1	0.5	0.7	35.0	7.3	52.9*
Cc1cccc(OCC(=O)O/N=C(\N)Cc2ccc(Cl)cc2)c1	-0.1	1	1.1	-6.8	-6.4	0.8
COc1ccc(C2C(C#N)=C(N)OC(C(C)(C)C)=C2C#N)cc1OC (centres undefined)	-2.7	0.4	0.1	90.2*	-6.0	60.6*
COc1ccc(CCNc2oc(-c3ccc(C)cc3)nc2C#N)cc1OC	1.5	1.1	0.5	50.0*	11.6	-12.2
O=P(O)(O)C(O)C(F)(F)C(F)(F)C(F)(F)C(F)F (centres undefined)	-3.0	1.2	0.9	7.6	11.6	-16.1
COc1ccc(CNC(=O)COc2ccc([N+](=O)[O-])cc2)cc1	nt	0.7	0.7	29.1	nt	28.2
CCOC(=O)c1c(-c2ccsc2)csc1N	0.4	0.4	0.8	24.1	2.5	62.6*
CC1=C(C)CC(C(=O)Nc2cccc(Cl)c2)C(C(=O)O)C1 (centres undefined)	-1.1	1.1	0.5	50.2*	-18.7	-5.2
CCN1CCN(C(=O)c2ccccc2N(Cc2ccccc2)S(C)(=O)=O)CC1	0.3	0.9	1.1	-6.6	-15.6	6.3
CCC1C2CN(C(C)=O)CC=C2C(C#N)=C(N)C1(C#N)C#N (centres undefined)	-0.9	1	1	-1.4	-4.8	3.5
COc1ccc(N2CCN(c3ncccn3)CC2)cc1	0.3	0.1	0.8	24.0	-9.4	91.6*
CCCCCCn1c(N2CCC(C)CC2)nc2c1c(=O)[nH]c(=O)n2C	0.2	0.8	0.6	40.8	-2.3	19.6
O=C(OCn1ncc(Br)c(Br)c1=O)c1ccccc1Cl	0.1	0.4	1	1.5	10.7	56.6*
COc1ccc(OC)c(C(=O)COC(=O)CNC(=O)C2CCCCC2)c1	-1.1	0.8	1.3	-34.9	-10.6	22.4
N#Cc1c(NC(=O)CSc2ncnc3sccc23)oc(-c2ccco2)c1-c1ccco1	47.9	0.7	0.2	83.6*	29.5	26.3
C=CCn1c(COc2ccccc2F)nnc1SCC(=O)Nc1cc2oc3ccccc3c2cc1OC	4.3	0.8	0.6	41.9	18.5	20.7
CS(=O)(=O)C1=C(O)C(=O)N(c2ccccc2)C1c1ccccc1 (centres undefined)	0.0	0.5	0.9	12.0	5.9	50.7*
COC(=O)c1c(N)sc(C(=O)N2CCOCC2)c1C	6.4	0.9	1.2	-19.8	-17.5	14.3
Cc1cc(C(=O)CSc2nnc(-c3ccccc3)n2C)c(C)n1C	-6.1	0.2	1	1.2	-32.5	78.2*
CC1=CC(C)(C)N(C(=O)C(C)N2C(=O)c3ccccc3C2=O)c2c(C)cc(C)cc21 (centres undefined)	0.2	0.7	0.8	16.2	11.2	33.4
CCc1nnc(NC(=O)c2ccc(S(=O)(=O)N(CCOC)CCOC)cc2)s1	3.1	1	2*	-102.1	6.1	1.2
Cc1ccc(Nc2nc3nonc3[nH]c2=O)cc1C	-11.0	1.1	0.4	58.3*	99.5*	-9.3
CCOc1ccc(-n2c(SCc3ccc(C(=O)OC)o3)nc3c(c2=O)SCC3)cc1	5.5	0.2	0.1	86.8*	-10.9	81.5*
CCC(CO)NC(=O)c1ccc(-c2nn(C)c(=O)c3ccccc23)cc1 (centres undefined)	-4.4	1	0.7	33.3	-41.5	1.3
CC1=CC(C)(C)N(S(=O)(=O)c2ccc(C)cc2)c2ccc(C)cc21	-5.4	0.6	0.6	39.6	76.5*	38.1
SMILES	Mac1 fbg enh	CYP2C19 act	CYP2C9 activ	CYP2C9 inh	CD11b adhes inh	CYP2C19 inh
CCCOc1ccccc1Nc1nnc(C)c(=O)[nH]1	-0.3	1.1	1.1	-9.1	-5.9	-6.2
CCOC(=O)c1cnc(SC)nc1N	-3.6	0.6	0.9	12.5	-25.6	36.1
Cc1ccc(NC(=O)c2cc(=O)c3ccccc3o2)cc1	-4.1	0.7	0.9	6.8	16.4	30.1
CC1(C)Cc2nc3oc4c(=S)nc[nH]c4c3cc2CO1	-1.3	0.8	0.8	22.0	0.2	16.2
Cc1ccc2[nH]c(-c3ccccc3)c(CN3CCOCC3)c(=O)c2c1	-1.2	1	1.2	-15.5	-41.2	2.1
Cc1nn(Cc2ccccc2)c2sc(C(=O)NCc3cccnc3)cc12	-3.9	0.4	0.2	82.0*	-3.9	62.2*
COC(=O)n1ccc(C(=O)Nc2ccccc2F)n1	1.1	1	0.9	7.2	-6.2	4.4
Cc1ccc(N2Cc3ccccc3OC(C)C2=O)cc1 (centres undefined)	4.5	0	0.2	85.0*	-0.2	99.5*
COc1ccc(NC(=O)Cn2c(=O)n(-c3ccc(OC)cc3OC)c(=O)c3c(C)c(C)sc32)cc1	0.0	nt	nt	nt	-27.6	nt
Cc1ccc(NC(=S)NC(=O)c2c(-c3ccccc3Cl)noc2C)cc1	-0.2	0.7	0.7	28.9	-5.3	34.9
CCn1c(CSc2nnc(C)n2-c2ccccc2)nc2cc(S(=O)(=O)N(C)C)ccc21	1.1	1	0.3	65.8*	-1.0	-1.5
CNC(=S)N1C2CCC1CC(NC(=O)NC13CC4CC(CC(C4)C1)C3)C2 (centres undefined)	-0.1	1	1.1	-13.8	-2.5	-2.3
CCOC(=O)c1sc(NC(NC(=O)c2ccco2)(C(=O)OC)C(F)(F)F)nc1C (centres undefined)	-1.4	0.9	0.4	55.9*	13.0	7.4
COc1ccc(C(=O)N(C)Cc2ccccc2)cc1Br	3.5	nt	nt	nt	6.3	nt
Cc1ccc(C)c(NC(=O)CSc2nnc(-c3ccccc3)o2)c1	-3.2	0.4	0.8	24.5	2.4	55.8*
CC(=O)Nc1sc2c(c1CN1CCN(c3ccc(F)cc3)CC1)CCCC2	3.2	0.1	0.7	29.5	-12.7	86.2*
CCCCN1C(=O)C2NN=C(C(=O)OC)C2C1=O (centres undefined)	-4.3	0.6	1.1	-6.2	-18.6	44.2
COC(=O)c1ccccc1NC(=O)CSc1nnc(-c2ccncc2)o1	nt	0.3	0.6	39.1	nt	68.0*
N#Cc1c(SCC(=O)O)nc(-c2ccccc2)c2c1CCCC2	-2.7	1	0.7	29.1	6.8	-0.2

Bioassay records from PubChem BioAssay.
